Laboratory results reported in PubChem BioAssay AID1159580 (chemical genetic matrix, 2015).
Among all 5,500 compounds or so, about 2,000 (36%) were called active. Inconclusive results (about 18%) are left out. No stated cut-off is given here; in the data, active means normalized growth mostly below about 0.91 (no sharp cut-off); inconclusive means no clear call, values can overlap the other calls; inactive means mostly above about 0.92. This is one part of the list.

Assay: chemical genetic growth profiling, strain panel (AID 1159580);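 further: tested at 20 µM; growth read once vehicle control cultures reached saturation at 30 °C; 1 = growth at the plate median or of vehicle wells; lower values mean less growth of the strain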
Conditions: growth OD

Measured: normalized growth

CCCNC1CCc2nc(N)sc2C1 (stereo unspecified)
inactive: S. cerevisiae deletion strains, locus YAL013W, strain DEP1, active compounds read low 1.01 | S. cerevisiae deletion strains, locus YBR021W, strain FUR4, active compounds read low 1.02 | S. cerevisiae deletion strains, locus YBR229C, strain ROT2, active compounds read low 1.01 | S. cerevisiae deletion strains, locus YCL029C, strain bik1, active compounds read low 0.997 | S. cerevisiae deletion strains, locus YDL035C, strain GPR1, active compounds read low 1.02 | S. cerevisiae deletion strains, locus YDL074C, strain BRE1, active compounds read low 1.04 | S. cerevisiae deletion strains, locus YDL101C, strain DUN1, active compounds read low 1.01 | S. cerevisiae deletion strains, locus YDL134C, strain PPH21, active compounds read low 1.01 | S. cerevisiae deletion strains, locus YDL185W, strain tfp1, active compounds read low 1.01 | S. cerevisiae deletion strains, locus YDL192W, strain arf1, active compounds read low 1 | S. cerevisiae deletion strains, locus YDR101C, strain arx1, active compounds read low 0.988 | S. cerevisiae deletion strains, locus YDR150W, strain NUM1, active compounds read low 1.01 | S. cerevisiae deletion strains, locus YDR162C, strain NBP2, active compounds read low 1.01 | S. cerevisiae deletion strains, locus YDR318W, strain mcm21, active compounds read low 1 | S. cerevisiae deletion strains, locus YDR388W, active compounds read low 0.994 | S. cerevisiae deletion strains, locus YDR502C, strain sam2, active compounds read low 0.995 | S. cerevisiae deletion strains, locus YEL061C, strain CIN8, active compounds read low 1.01 | S. cerevisiae deletion strains, locus YER110C, active compounds read low 0.99 | S. cerevisiae deletion strains, locus YER155C, strain BEM2, active compounds read low 0.983 | S. cerevisiae deletion strains, locus YER167W, strain BCK2, active compounds read low 1.01 | S. cerevisiae deletion strains, locus YGL078C, strain dbp3, active compounds read low 1.01 | S. cerevisiae deletion strains, locus YGL086W, strain mad1, active compounds read low 0.994 | S. cerevisiae deletion strains, locus YGL248W, strain PDE1, active compounds read low 1.01 | S. cerevisiae deletion strains, locus YGR078C, strain PAC10, active compounds read low 1.03 | S. cerevisiae deletion strains, locus YGR135W, strain pre9, active compounds read low 1 | S. cerevisiae deletion strains, locus YGR229C, strain SMI1, active compounds read low 1.03 | S. cerevisiae deletion strains, locus YGR252W, strain gcn5, active compounds read low 1.03 | S. cerevisiae deletion strains, locus YHR030C, strain SLT2, active compounds read low 1.01 | S. cerevisiae deletion strains, locus YHR079C, strain IRE1 (second series), active compounds read low 0.995 | S. cerevisiae deletion strains, locus YHR094C, strain hxt1, active compounds read low 1 | S. cerevisiae deletion strains, locus YHR129C, strain ARP1, active compounds read low 1.01 | S. cerevisiae deletion strains, locus YHR200W, strain rpn10, active compounds read low 1 | S. cerevisiae deletion strains, locus YIL066C, strain RNR3, active compounds read low 1.02 | S. cerevisiae deletion strains, locus YIL073C, strain SPO22, active compounds read low 1.03 | S. cerevisiae deletion strains, locus YIL125W, strain kgd1, active compounds read low 1 | S. cerevisiae deletion strains, locus YIR030C, strain dcg1, active compounds read low 0.998 | S. cerevisiae deletion strains, locus YJL095W, strain BCK1, active compounds read low 1.02 | S. cerevisiae deletion strains, locus YJL134W, strain LCB3, active compounds read low 1.01 | S. cerevisiae deletion strains, locus YJL168C, strain set2, active compounds read low 1 | S. cerevisiae deletion strains, locus YJL187C, strain SWE1 (second series), active compounds read low 1.01 | S. cerevisiae deletion strains, locus YJR043C, strain POL32, active compounds read low 1 | S. cerevisiae deletion strains, locus YJR075W, strain HOC1, active compounds read low 1 | S. cerevisiae deletion strains, locus YKL009W, strain mrt4, active compounds read low 1.02 | S. cerevisiae deletion strains, locus YKL068W, active compounds read low 1.01 | S. cerevisiae deletion strains, locus YKL085W, strain MDH1 (second series), active compounds read low 1.01 | S. cerevisiae deletion strains, locus YKL085W, strain MDH1, active compounds read low 1.01 | S. cerevisiae deletion strains, locus YKL190W, strain CNB1, active compounds read low 1.02 | S. cerevisiae deletion strains, locus YKR001C, strain vps1, active compounds read low 1.01 | S. cerevisiae deletion strains, locus YLR039C, strain RIC1, active compounds read low 1.05 | S. cerevisiae deletion strains, locus YLR058C, strain SHM2, active compounds read low 1.01 | S. cerevisiae deletion strains, locus YLR102C, strain apc9, active compounds read low 0.997 | S. cerevisiae deletion strains, locus YLR262C, strain YPT6, active compounds read low 1.06 | S. cerevisiae deletion strains, locus YLR268W, strain sec22, active compounds read low 0.992 | S. cerevisiae deletion strains, locus YLR330W, strain CHS5, active compounds read low 1.01 | S. cerevisiae deletion strains, locus YLR342W, strain FKS1 (second series), active compounds read low 1.02 | S. cerevisiae deletion strains, locus YLR371W, strain rom2, active compounds read low 1 | S. cerevisiae deletion strains, locus YLR418C, strain cdc73, active compounds read low 1.01 | S. cerevisiae deletion strains, locus YML016C, strain PPZ1, active compounds read low 1 | S. cerevisiae deletion strains, locus YML032C, strain rad52, active compounds read low 0.992 | S. cerevisiae deletion strains, locus YML124C, strain tub3, active compounds read low 1 | S. cerevisiae deletion strains, locus YMR078C, strain ctf18, active compounds read low 0.999 | S. cerevisiae deletion strains, locus YMR223W, strain ubp8, active compounds read low 1.01 | S. cerevisiae deletion strains, locus YMR263W, strain SAP30, active compounds read low 1.01 | S. cerevisiae deletion strains, locus YMR307W, strain GAS1, active compounds read low 0.995 | S. cerevisiae deletion strains, locus YNL067W, strain RPL9B, active compounds read low 1.01 | S. cerevisiae deletion strains, locus YNL128W, strain TEP1, active compounds read low 1.02 | S. cerevisiae deletion strains, locus YNL153C, strain GIM3, active compounds read low 1 | S. cerevisiae deletion strains, locus YNL233W, strain BNI4, active compounds read low 1.01 | S. cerevisiae deletion strains, locus YNL250W, strain rad50, active compounds read low 0.996 | S. cerevisiae deletion strains, locus YNL271C, strain bni1, active compounds read low 0.993 | S. cerevisiae deletion strains, locus YNL298W, strain CLA4, active compounds read low 1.03 | S. cerevisiae deletion strains, locus YNL307C, strain MCK1, active compounds read low 0.995 | S. cerevisiae deletion strains, locus YNL322C, strain KRE1, active compounds read low 1.01 | S. cerevisiae deletion strains, locus YNR052C, strain pop2, active compounds read low 1 | S. cerevisiae deletion strains, locus YOL006C, strain TOP1, active compounds read low 1.03 | S. cerevisiae deletion strains, locus YOL012C, strain htz1 1.08 | S. cerevisiae deletion strains, locus YOL147C, strain pex11, active compounds read low 0.995 | S. cerevisiae deletion strains, locus YOR061W, strain CKA2, active compounds read low 1.01 | S. cerevisiae deletion strains, locus YOR069W, strain VPS5, active compounds read low 1.01 | S. cerevisiae deletion strains, locus YOR136W, strain idh2, active compounds read low 1 | S. cerevisiae deletion strains, locus YOR144C, strain elg1, active compounds read low 1.01 | S. cerevisiae deletion strains, locus YOR184W, strain ser1, active compounds read low 1.02 | S. cerevisiae deletion strains, locus YOR316C, strain cot1, active compounds read low 1 | S. cerevisiae deletion strains, locus YPL055C, strain LGE1, active compounds read low 1.06 | S. cerevisiae deletion strains, locus YPL241C, strain CIN2, active compounds read low 1.01 | S. cerevisiae deletion strains, locus YPR119W, strain clb2, active compounds read low 1.01 | S. cerevisiae deletion strains, locus YPR141C, strain kar3, active compounds read low 0.996 | S. cerevisiae deletion strains, locus YPR163C, strain tif3, active compounds read low 0.993 | S. cerevisiae deletion strains, locus YPR167C, strain met16, active compounds read low 1.01 | S. cerevisiae deletion strains, strain wtn01, active compounds read low 0.989 | S. cerevisiae strains, strain wild type, active compounds read low 1.01
